Assay results as given in PubChem BioAssay (EPA / NIEHS).
Inconclusive results are not listed. Active and inactive are the calls of the source. How the source made its calls, unless noted: active means hit-call score of the fitted dose curve at least 0.9, where 1 is the maximum; inactive means score below 0.9.

Experiments:
[1] = target: Estrogen receptor (Homo sapiens) (UniProt P03372); assay: CCTE_Deisenroth_AIME_384WELL_LUC_Inactive: CCTE's 384-well Estrogen Receptor Transactivation Assay without AIME metabolic competence (ERTA luciferase; metabolism negative), Deisenroth Lab (AID 2284038; active means hit-call score of the fitted dose curve at least 0.9, where 1 is the maximum;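 further: VM7Luc4E2 breast cells given medium preincubated 2 h with S9-free microspheres; hits raise estrogen receptor luciferase signal so potencies reflect agonists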)
Chain of Estrogen receptor (Homo sapiens) (P03372 whole entry, looked up): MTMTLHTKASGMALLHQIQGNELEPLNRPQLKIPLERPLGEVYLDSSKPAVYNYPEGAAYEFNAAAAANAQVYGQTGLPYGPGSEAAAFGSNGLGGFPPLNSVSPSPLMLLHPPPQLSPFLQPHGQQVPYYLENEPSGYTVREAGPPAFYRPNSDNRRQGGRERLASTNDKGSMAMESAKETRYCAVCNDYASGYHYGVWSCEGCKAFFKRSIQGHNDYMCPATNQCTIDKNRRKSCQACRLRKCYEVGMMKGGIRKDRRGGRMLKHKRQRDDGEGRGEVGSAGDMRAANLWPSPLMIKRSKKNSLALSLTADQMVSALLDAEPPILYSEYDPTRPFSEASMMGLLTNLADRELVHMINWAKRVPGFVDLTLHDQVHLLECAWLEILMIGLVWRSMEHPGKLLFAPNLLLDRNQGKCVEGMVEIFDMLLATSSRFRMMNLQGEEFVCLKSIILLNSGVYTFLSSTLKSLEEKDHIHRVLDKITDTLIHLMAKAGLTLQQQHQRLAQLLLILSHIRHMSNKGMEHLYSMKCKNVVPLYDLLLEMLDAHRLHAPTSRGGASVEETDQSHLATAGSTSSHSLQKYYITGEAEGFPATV
Outline: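 Metabolism-negative mode: chemicals (10-point, 0.002–200 uM) held 2 h with alginate-water microspheres, then conditioned medium applied to VM7Luc4E2 cells for 24 h. Luciferase induction referenced to 17beta-estradiol.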

[2] = CCTE_Deisenroth_AIME_384WELL_CTox_Inactive: Cytotoxicity Assessment (CTOX) in CCTE's 384-well Estrogen Receptor Transactivation Assay without AIME metabolic competence (metabolism negative), Deisenroth Lab (AID 2284039; active means hit-call score of the fitted dose curve at least 0.9, where 1 is the maximum;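 further: cell viability via live-cell protease substrate cleaved to fluorescent probe; cells exposed 24 h to medium preincubated 2 h with alginate-water beads without S9; loss of fluorescence signal means loss of viability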)
Outline: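 Fluorescence from a live-cell protease substrate, read after 24 h in VM7Luc4E2 cells, indicated viability. Test medium came from a 2 h AIME step without hepatic S9 (alginate-water microspheres); concentrations spanned 0.002 - 200 uM, single technical replicate per run.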

[3] = target: Estrogen receptor (Homo sapiens) (UniProt P03372); assay: CCTE_Deisenroth_AIME_384WELL_LUC_Shift: CCTE's 384-well Estrogen Receptor Transactivation Assay with AIME metabolic competence data shift (ERTA luciferase; difference in metabolism positive and negative), Deisenroth Lab (AID 2284041);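 further: shift is response with S9 minus without S9 so positive means metabolism raised ER signal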
Outline: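 Test chemicals (0.002–200 uM, 10-point) were pre-incubated 2 h with alginate microspheres containing phenobarbital/beta-naphthoflavone-induced male Sprague Dawley rat liver S9 or water, then medium was transferred to VM7Luc4E2 cells for 24 h luciferase readout; shift = S9-positive minus S9-negative normalized response.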

[4] = CCTE_Shafer_MEA_dev_firing_rate_mean: CCTE's Neural Network Formation Assay for Mean Firing Rate, Shafer Lab (AID 2284031);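 on AC50: curve fitted for loss of firing so AC50 reflects decreased mean firing rate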
Outline: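 Rat primary cortical neurons were seeded on multielectrode arrays and treated from plating through day 12, with redosing at each feed. Spontaneous spiking was recorded four times; mean firing rate AUC was fitted downward against DMSO.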

[5] = CCTE_Shafer_MEA_dev_per_burst_spike_percent: CCTE's Neural Network Formation Assay for Percent of Spikes in a Burst, Shafer Lab (AID 2284032);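 on AC50: fitted as a decrease in burst spike percentage below DMSO baseline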
Outline: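 Rat primary cortical neurons on 16-electrode MEA wells, dosed from plating day 0 for 12 days with renewal on DIV 5 and 9; spikes-in-bursts percentage averaged over bursting electrodes, collapsed as AUC across days 5, 7, 9, 12; loss direction versus DMSO.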

[6] = CCTE_Shafer_MEA_dev_active_electrodes_number: CCTE's Neural Network Formation Assay for Number of Active Electrodes, Shafer Lab (AID 2284040; active means hit-call score of the fitted dose curve at least 0.9, where 1 is the maximum;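 on AC50: potency for loss of active electrodes versus DMSO so lower counts are hits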)
Outline: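 Primary rat cortical neurons on 16-electrode MEA wells, exposed from day 0 through day 12 with compound renewed at DIV 5 and 9 feeds. Active electrodes (mean firing ≥5 spikes/min) counted at DIV 5, 7, 9, 12; trapezoidal AUC across days, loss-of-signal versus DMSO.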

[7] = CCTE_Shafer_MEA_dev_burst_rate: CCTE's Neural Network Formation Assay for Burst Rate, Shafer Lab (AID 2284042);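 on AC50: potency for loss of burst rate below DMSO control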
Outline: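 Developmental network assay measuring how 12-day exposure of rat cortical neuron cultures alters bursting on extracellular MEA recordings. Values are AUC of well-mean burst rate across four recording days, relative to DMSO vehicle.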

[8] = CCTE_Shafer_MEA_dev_bursting_electrodes_number: CCTE's Neural Network Formation Assay for Number of Bursting Electrodes, Shafer Lab (AID 2284043; active means hit-call score of the fitted dose curve at least 0.9, where 1 is the maximum;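 on AC50: potency is for loss of bursting electrodes relative to DMSO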)
Outline: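 Read-out is the per-well number of electrodes bursting at least once every 2 minutes, recorded on days 5, 7, 9 and 12 and collapsed by trapezoidal area under the curve. Cultures were primary rat cortical neurons on MEA plates, treated continuously from plating.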

[9] = CCTE_Shafer_MEA_dev_per_burst_interspike_interval: CCTE's Neural Network Formation Assay for Burst Interspike Interval, Shafer Lab (AID 2284044);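 further: mean spike spacing inside bursts as AUC over recordings on days 5 7 9 12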;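 on AC50: potency for a decrease of within-burst interspike interval below DMSO level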
Outline: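 Spontaneous activity of maturing rat cortical networks is recorded on DIV 5, 7, 9 and 12 under chronic compound exposure beginning at plating. Endpoint: burst interspike interval well-mean, collapsed into trapezoidal AUC and fitted in the negative direction relative to DMSO.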

[10] = CCTE_Shafer_MEA_dev_burst_duration_mean: CCTE's Neural Network Formation Assay for Mean Burst Duration, Shafer Lab (AID 2284045);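 on AC50: curve fitted for loss meaning shorter burst duration than DMSO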
Outline: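 Read-out: average first-to-last-spike interval within single-electrode bursts, averaged over bursting electrodes per well, then summarised as area under the curve across days 5, 7, 9 and 12. Developing rat cortical networks were exposed from day 0.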

O=C(O)COc1ccc(Cl)cc1
outcome [1]: inactive | outcome [2]: inactive | outcome [3]: inactive

CCN(CCO)CCO
outcome [1]: inactive | outcome [2]: inactive | outcome [3]: inactive

C=CCOC(F)(C(F)(F)F)C(F)(F)F
outcome [4]: inactive | outcome [5]: inactive | outcome [6]: inactive | outcome [7]: inactive | outcome [8]: inactive | outcome [9]: inactive | outcome [10]: inactive

Cc1cc(Cl)ccc1OCCCC(=O)O
outcome [2]: inactive

COc1ccccc1N
outcome [2]: inactive

N#CS
outcome [2]: inactive

CCOc1ccc(N)cc1
outcome [1]: inactive | outcome [2]: inactive | outcome [3]: inactive

N#CCC#N
outcome [1]: inactive | outcome [2]: inactive | outcome [3]: inactive

Cc1ccccc1OP(=O)(Oc1ccccc1C)Oc1ccccc1C
outcome [4]: inactive | AC50 [5]: 15 µM (active) | AC50 [6]: 20.2 µM (active) | outcome [7]: inactive | AC50 [8]: 15 µM (active) | outcome [9]: inactive | outcome [10]: inactive

C=CC(F)(C(F)(F)F)C(F)(F)C(F)(F)F (stereo not drawn)
outcome [4]: inactive | outcome [5]: inactive | outcome [7]: inactive | outcome [8]: inactive | outcome [9]: inactive | outcome [10]: inactive

CC(=O)C(F)(F)C(F)(F)F
outcome [4]: inactive | outcome [5]: inactive | outcome [7]: inactive | outcome [8]: inactive | outcome [9]: inactive | outcome [10]: inactive

NC(=O)c1ccc(N)nc1
AC50 [4]: 9.03 µM (active) | AC50 [5]: 5.88 µM (active) | AC50 [6]: 6.3 µM (active) | AC50 [7]: 8.62 µM (active) | AC50 [8]: 5.44 µM (active) | AC50 [9]: 8.19 µM (active) | AC50 [10]: 8.66 µM (active)

CC(C)O.CC(C)O.OCCN(CCO)CCO.OCCN(CCO)CCO.[Ti]
outcome [2]: inactive

FC(F)OCC(F)(F)C(F)(F)F
outcome [4]: inactive | outcome [5]: inactive | outcome [6]: inactive | outcome [7]: inactive | outcome [8]: inactive | outcome [9]: inactive | outcome [10]: inactive

CNC(=O)CSP(=O)(OC)OC
outcome [4]: inactive | outcome [5]: inactive | outcome [6]: inactive | outcome [7]: inactive | outcome [8]: inactive | outcome [9]: inactive | outcome [10]: inactive
